# In the supplement of paper PMC8728848:
# Shown is part of a subset that was picked to be rich in the strongest signals.
# B1: Vd7LysM (Verticillium dahliae) (protein)
# chain: RRGPEPKYPPAAGTSSYCSYWVDYEGDKSCSRVLEDNVVVLKDFARWNPTVGADCSGIKAGNSYCVEAFGEPEPIEVTTTTRAATTTTQPTATTTTFANGIATPQPTQSGMVTNCNKFHWIAEGVSCSQVISFQKITLADFVKWNPSVKSDCSGMWAGVNVCVGVVGSSTDTAKPTTTAPSNGVVTPQPTQPSMVTNCNKFHWIAKGVTCQQVISYQKISLADFVKWNPSVLSDCSGMWAEVQVCVGVIGSTPTTLATTTTTAGNGVSTPLPTQPGMVTNCAKFHWVAKGVTCNQIYSFQKITLEQFVSYNPTVKSDCSGMQAEVQVCVGLIAGTTPTTTRPPTTTAPGNGVSTPQPTQPGMVTNCAKFHWVAKGVTCNQIYSFQKITLEQFVSFNPTVKSDCTGMQAEVNVCVGLIGGNPTPTQTGNGIATPTPIQPGMVSNCKKFHWIAQGVTCQQVISFQKITLADFVKWNTGVGSDCRTMWAETNVCVGV
# How the values were obtained:
# Assay in all cases: glycan array binding signal (z-score within array); higher = stronger binding
# Conditions in all cases: glycan notation: IUPAC condensed, linker removed
# [1] = target: Fuc(a1-2)Gal(b1-3)GalNAc(a1-3)[Fuc(a1-2)]Gal(b1-4)GlcNAc
# Summary of the method: (§1)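 Negative Z-scores can be read as non-binding. The Z-score is calculated within each array and then averaged across arrays of one protein sequence at different concentrations or buffers and across linkers. Arrays, 3228 in all, were curated from the Consortium for Functional Glycomics database and kept only where the protein sequence was available.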
# [2] = target: Fuc(a1-2)Gal(b1-3)GlcNAc(b1-3)[Gal(b1-4)GlcNAc(b1-6)]Gal(b1-4)Glc
# Summary of the method: as §1
# [3] = target: Fuc(a1-2)Gal(b1-3)[Fuc(a1-4)]GlcNAc(b1-3)[Gal(b1-4)GlcNAc(b1-6)]Gal(b1-4)Glc
# Summary of the method: as §1
# Fuc(a1-2)Gal(b1-4)Glc6S = target: Fuc(a1-2)Gal(b1-4)Glc6S
# Summary of the method: as §1
# [4] = target: Fuc(a1-2)Gal(b1-4)GlcNAc(b1-2)Man(a1-3)[Fuc(a1-2)Gal(b1-4)GlcNAc(b1-2)Man(a1-6)]Man(b1-4)GlcNAc(b1-4)GlcNAc
# Summary of the method: as §1
# [5] = target: Fuc(a1-2)Gal(b1-4)GlcNAc(b1-2)[Fuc(a1-2)Gal(b1-4)GlcNAc(b1-4)]Man(a1-3)[Fuc(a1-2)Gal(b1-4)GlcNAc(b1-2)Man(a1-6)]Man(b1-4)GlcNAc(b1-4)GlcNAc
# Summary of the method: as §1
# [6] = target: Fuc(a1-2)Gal(b1-4)GlcNAc(b1-3)Gal(b1-4)GlcNAc(b1-2)Man(a1-3)[Fuc(a1-2)Gal(b1-4)GlcNAc(b1-3)Gal(b1-4)GlcNAc(b1-2)Man(a1-6)]Man(b1-4)GlcNAc(b1-4)GlcNAc
# Summary of the method: as §1
# [7] = target: Fuc(a1-2)Gal(b1-4)GlcNAc(b1-3)Gal(b1-4)GlcNAc(b1-3)Gal(b1-4)GlcNAc
# Summary of the method: as §1
# [8] = target: Fuc(a1-2)Gal(b1-4)GlcNAc(b1-6)GalNAc
# Summary of the method: as §1
# [9] = target: Fuc(a1-2)[GalNAc(a1-3)]Gal(b1-4)GlcNAc(b1-3)Gal(b1-4)GlcNAc
# Summary of the method: as §1
# [10] = target: Fuc(a1-2)[GalNAc(b1-3)]Gal
# Summary of the method: as §1
# [11] = target: Fuc(a1-3)[Gal(b1-4)]Glc6S
# Summary of the method: as §1
# [12] = target: Fuc(a1-3)[Gal(b1-4)]GlcNAc
# Summary of the method: as §1
# [13] = target: Fuc(a1-3)[Gal3S(b1-4)]GlcNAc6S
# Summary of the method: as §1
# [14] = target: Gal(a1-3)[Gal(a1-4)]Gal(b1-4)GlcNAc
# Summary of the method: as §1
# Gal(a1-4)Gal(b1-4)Glc = target: Gal(a1-4)Gal(b1-4)Glc
# Summary of the method: as §1
# Gal(a1-4)GlcNAc = target: Gal(a1-4)GlcNAc
# Summary of the method: as §1
# Gal(a1-6)Glc = target: Gal(a1-6)Glc
# Summary of the method: as §1
# [15] = target: Gal(b1-3)GalNAc(b1-4)Gal(b1-4)Glc
# Summary of the method: as §1
# Gal(b1-3)GlcNAc = target: Gal(b1-3)GlcNAc
# Summary of the method: as §1
# [16] = target: Gal(b1-3)[Fuc(a1-4)]GlcNAc
# Summary of the method: as §1
# [17] = target: Gal(b1-3)[Fuc(a1-4)]GlcNAc(b1-3)Gal(b1-3)[Fuc(a1-4)]GlcNAc
# Summary of the method: as §1
# [18] = target: Gal(b1-3)[Neu5Ac(a2-6)]GlcNAc(b1-4)Gal(b1-4)Glc
# Summary of the method: as §1
# Gal(b1-4)Glc6S = target: Gal(b1-4)Glc6S
# Summary of the method: as §1
# [19] = target: Gal(b1-4)GlcNAc(b1-2)Man(a1-3)[Gal(b1-4)GlcNAc(b1-2)Man(a1-6)][Gal(b1-4)GlcNAc(b1-4)]Man(b1-4)GlcNAc(b1-4)[Fuc(a1-6)]GlcNAc
# Summary of the method: as §1
# [20] = target: Gal(b1-4)GlcNAc(b1-3)Gal(b1-4)GlcNAc(b1-2)[Gal(b1-4)GlcNAc(b1-3)Gal(b1-4)GlcNAc(b1-6)]Man(a1-6)[Gal(b1-4)GlcNAc(b1-3)Gal(b1-4)GlcNAc(b1-2)Man(a1-3)]Man(b1-4)GlcNAc(b1-4)[Fuc(a1-6)]GlcNAc
# Summary of the method: as §1
# [21] = target: Gal(b1-4)GlcNAc(b1-3)Gal(b1-4)GlcNAc(b1-3)Gal(b1-4)GlcNAc(b1-3)Gal(b1-4)GlcNAc(b1-3)Gal(b1-4)GlcNAc(b1-2)[Gal(b1-4)GlcNAc(b1-3)Gal(b1-4)GlcNAc(b1-3)Gal(b1-4)GlcNAc(b1-3)Gal(b1-4)GlcNAc(b1-3)Gal(b1-4)GlcNAc(b1-6)]Man(a1-6)[Gal(b1-4)GlcNAc(b1-3)Gal(b1-4)GlcNAc(b1-3)Gal(b1-4)GlcNAc(b1-3)Gal(b1-4)GlcNAc(b1-3)Gal(b1-4)GlcNAc(b1-2)Man(a1-3)]Man(b1-4)GlcNAc(b1-4)[Fuc(a1-6)]GlcNAc
# Summary of the method: as §1
# Gal4S6S(b1-4)GlcNAc = target: Gal4S6S(b1-4)GlcNAc
# Summary of the method: as §1
# [22] = target: GalNAc(a1-3)GalNAc(b1-3)Gal(a1-4)Gal(b1-4)GlcNAc
# Summary of the method: as §1
# [23] = target: GalNAc(b1-4)GlcNAc(b1-2)Man(a1-3)[GalNAc(b1-4)GlcNAc(b1-2)Man(a1-6)]Man(b1-4)GlcNAc(b1-4)GlcNAc
# Summary of the method: as §1
# GalNAc(b1-6)GalNAc = target: GalNAc(b1-6)GalNAc
# Summary of the method: as §1
# GalNAc6S(b1-4)GlcNAc = target: GalNAc6S(b1-4)GlcNAc
# Summary of the method: as §1
# [24] = target: Glc(a1-4)Glc(a1-4)Glc(a1-4)Glc
# Summary of the method: as §1
# Glc(b1-6)Glc = target: Glc(b1-6)Glc
# Summary of the method: as §1
# [25] = target: GlcNAc(a1-4)Gal(b1-3)GlcNAc
# Summary of the method: as §1
# [26] = target: GlcNAc(a1-4)Gal(b1-4)GlcNAc(b1-3)Gal(b1-4)[Fuc(a1-3)]GlcNAc(b1-3)Gal(b1-4)[Fuc(a1-3)]GlcNAc
# Summary of the method: as §1
# [27] = target: GlcNAc(b1-3)Gal(b1-4)GlcNAc
# Summary of the method: as §1
# [28] = target: GlcNAc(b1-3)Gal(b1-4)GlcNAc(b1-2)Man(a1-3)[GlcNAc(b1-3)Gal(b1-4)GlcNAc(b1-2)Man(a1-6)]Man(b1-4)GlcNAc(b1-4)GlcNAc
# Summary of the method: as §1
# [29] = target: GlcNAc(b1-3)Gal(b1-4)GlcNAc(b1-3)Gal(b1-4)GlcNAc(b1-2)[GlcNAc(b1-3)Gal(b1-4)GlcNAc(b1-3)Gal(b1-4)GlcNAc(b1-6)]Man(a1-6)[GlcNAc(b1-3)Gal(b1-4)GlcNAc(b1-3)Gal(b1-4)GlcNAc(b1-2)Man(a1-3)]Man(b1-4)GlcNAc(b1-4)[Fuc(a1-6)]GlcNAc
# Summary of the method: as §1
# Kdn(a2-3)Gal(b1-3)GalNAc = target: Kdn(a2-3)Gal(b1-3)GalNAc
# Summary of the method: as §1
# [30] = target: Neu5Ac(a2-3)Gal(b1-4)GlcNAc(b1-3)Gal(b1-3)GlcNAc
# Summary of the method: as §1
# [31] = target: Neu5Ac(a2-3)Gal(b1-4)GlcNAc(b1-3)Gal(b1-4)GlcNAc(b1-2)Man(a1-3)[Neu5Ac(a2-3)Gal(b1-4)GlcNAc(b1-3)Gal(b1-4)GlcNAc(b1-2)Man(a1-6)]Man(b1-4)GlcNAc(b1-4)GlcNAc
# Summary of the method: as §1
# [32] = target: Neu5Ac(a2-3)Gal(b1-4)[Fuc(a1-3)]GlcNAc(b1-2)Man
# Summary of the method: as §1
# [33] = target: Neu5Ac(a2-3)Gal(b1-4)[Fuc(a1-3)]GlcNAc(b1-3)Gal(b1-4)GlcNAc
# Summary of the method: as §1
# [34] = target: Neu5Ac(a2-6)Gal(b1-4)GlcNAc(b1-2)Man(a1-3)[Neu5Ac(a2-3)Gal(b1-4)GlcNAc(b1-2)Man(a1-6)]Man(b1-4)GlcNAc(b1-4)GlcNAc
# Summary of the method: as §1
# [35] = target: Neu5Ac(a2-6)Gal(b1-4)GlcNAc6S
# Summary of the method: as §1
# Neu5Ac(a2-8)Neu5Ac = target: Neu5Ac(a2-8)Neu5Ac
# Summary of the method: as §1
# [36] = target: Neu5Ac(a2-8)Neu5Ac(a2-8)Neu5Ac
# Summary of the method: as §1
# [37] = target: Neu5Ac9Ac(a2-6)Gal(b1-4)GlcNAc
# Summary of the method: as §1
# [38] = target: Neu5Gc(a2-3)Gal(b1-4)GlcNAc
# Summary of the method: as §1
# [39] = target: Neu5Gc(a2-3)Gal(b1-4)[Fuc(a1-3)]GlcNAc
# Summary of the method: as §1
# [40] = target: Neu5Gc(a2-8)Neu5Ac(a2-3)Gal(b1-4)GlcNAc
# Summary of the method: as §1
binder,measurement,setting,value
B1,glycan array binding signal (z-score),[1],-0.691
same,glycan array binding signal (z-score),[2],-0.772
same,glycan array binding signal (z-score),[3],-1.91
same,glycan array binding signal (z-score),Fuc(a1-2)Gal(b1-4)Glc6S,2.67
same,glycan array binding signal (z-score),[4],2.13
same,glycan array binding signal (z-score),[5],-0.492
same,glycan array binding signal (z-score),[6],0.254
same,glycan array binding signal (z-score),[7],3.25
same,glycan array binding signal (z-score),[8],0.512
same,glycan array binding signal (z-score),[9],1.94
same,glycan array binding signal (z-score),[10],0.38
same,glycan array binding signal (z-score),[11],0.721
same,glycan array binding signal (z-score),[12],-0.68
same,glycan array binding signal (z-score),[13],1.04
same,glycan array binding signal (z-score),[14],-0.317
same,glycan array binding signal (z-score),Gal(a1-4)Gal(b1-4)Glc,3.04
same,glycan array binding signal (z-score),Gal(a1-4)GlcNAc,0.386
same,glycan array binding signal (z-score),Gal(a1-6)Glc,-1.58
same,glycan array binding signal (z-score),[15],2.86
same,glycan array binding signal (z-score),Gal(b1-3)GlcNAc,-0.186
same,glycan array binding signal (z-score),[16],-0.618
same,glycan array binding signal (z-score),[17],1.63
same,glycan array binding signal (z-score),[18],-0.885
same,glycan array binding signal (z-score),Gal(b1-4)Glc6S,0.592
same,glycan array binding signal (z-score),[19],-0.393
same,glycan array binding signal (z-score),[20],2.56
same,glycan array binding signal (z-score),[21],4.04
same,glycan array binding signal (z-score),Gal4S6S(b1-4)GlcNAc,0.198
same,glycan array binding signal (z-score),[22],0.706
same,glycan array binding signal (z-score),[23],-1.23
same,glycan array binding signal (z-score),GalNAc(b1-6)GalNAc,0.192
same,glycan array binding signal (z-score),GalNAc6S(b1-4)GlcNAc,0.22
same,glycan array binding signal (z-score),[24],0.035
same,glycan array binding signal (z-score),Glc(b1-6)Glc,-1.06
same,glycan array binding signal (z-score),[25],-0.658
same,glycan array binding signal (z-score),[26],1.23
same,glycan array binding signal (z-score),[27],0.117
same,glycan array binding signal (z-score),[28],2.67
same,glycan array binding signal (z-score),[29],2.72
same,glycan array binding signal (z-score),Kdn(a2-3)Gal(b1-3)GalNAc,3.09
same,glycan array binding signal (z-score),[30],1.03
same,glycan array binding signal (z-score),[31],2.5
same,glycan array binding signal (z-score),[32],-0.307
same,glycan array binding signal (z-score),[33],0.427
same,glycan array binding signal (z-score),[34],0.213
same,glycan array binding signal (z-score),[35],0.8
same,glycan array binding signal (z-score),Neu5Ac(a2-8)Neu5Ac,-0.418
same,glycan array binding signal (z-score),[36],-0.119
same,glycan array binding signal (z-score),[37],2.97
same,glycan array binding signal (z-score),[38],0.306
same,glycan array binding signal (z-score),[39],0.377
same,glycan array binding signal (z-score),[40],-0.354
